Results taken from paper PMC7819943, “Rice protein-binding microarrays: a tool to detect cis-acting elements near promoter regions in rice”.
Whole data set: some 39,000 sequences, median “fluorescence intensity (a.u.)” near 4,300, cut for the highest 2% near 39,000. This excerpt belongs to a sample that is enriched for the highest values.

target: T1, OsSMF1 (Oryza sativa, UniProt Q6ZLB0 1-436); assay: protein-binding microarray (RPBM); PBS, 2% BSA, 51.3 ng/ul salmon testes DNA, 50 uM zinc acetate, 200 nM TF, 25 C, 1 h; high values mean tight binding; settings: protein: recombinant; tags: N-terminal polyhistidine and DsRed monomer fusion (pET32a); chain copies: 2; label: CyDye5-dUTP incorporated in the synthesized complementary strand; 3' TTTTT single-stranded linker to array surface; dsDNA, one strand shown
T1 sequence: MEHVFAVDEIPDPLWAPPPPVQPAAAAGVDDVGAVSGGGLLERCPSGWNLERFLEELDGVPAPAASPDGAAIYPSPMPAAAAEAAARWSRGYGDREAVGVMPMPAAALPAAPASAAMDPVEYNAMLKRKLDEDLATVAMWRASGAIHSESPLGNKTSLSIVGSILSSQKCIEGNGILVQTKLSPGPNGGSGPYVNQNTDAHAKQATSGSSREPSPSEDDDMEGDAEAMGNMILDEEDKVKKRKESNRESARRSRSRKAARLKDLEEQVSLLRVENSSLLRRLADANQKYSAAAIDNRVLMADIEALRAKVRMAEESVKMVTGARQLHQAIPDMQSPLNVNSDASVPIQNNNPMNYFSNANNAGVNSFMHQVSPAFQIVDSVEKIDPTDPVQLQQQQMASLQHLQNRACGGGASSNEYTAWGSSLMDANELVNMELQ
Procedure, shortened: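 Using Ni–NTA, transcription factors fused N-terminally to polyhistidine and DsRed were purified after expression in E. coli BL21-CodonPlus. These were incubated at 200 nM with a blocked, double-stranded custom Agilent array for 1 h at 25 °C in a buffer containing 50 µM zinc acetate, and the array was washed. The binding signal is per-feature fluorescence intensity (arbitrary units) on an Axon 4000B scanner.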

| Sequence | binding signal |
| --- | --- |
| TTGCACATGCTGATTATTACATATTGCTACGTCCTTTTGCCGGAGTCACCTAGTGCAG | 3230 fluorescence intensity (a.u.) |
| ATTTAATAAAACTTATTTGGTGTTGTAAATGTTGCTAAATCGGAGTCACCTAGTGCAG | 26700 fluorescence intensity (a.u.) |
| GCATGTTTTGAGTTTGAAAGTTTTAAATTTTGAGTTGAAACGGAGTCACCTAGTGCAG | 50200 fluorescence intensity (a.u.) |
| AAGCGCACGCACACATATGCCACGCATTGACGCATGGCACCGGAGTCACCTAGTGCAG | 5630 fluorescence intensity (a.u.) |
| ATTCGTCTGAAAATTGTGTTTCACATGCGTCATTTCTCTACGGAGTCACCTAGTGCAG | 5080 fluorescence intensity (a.u.) |
| CGGCTTCCCGACGGTGGCGGCGCACGTGGGCGAGGCTGAGCGGAGTCACCTAGTGCAG | 3800 fluorescence intensity (a.u.) |
| CGTGCACGTGTTCACCGGAGGTGCTCGTCAGCAAAGCAGGCGGAGTCACCTAGTGCAG | 6000 fluorescence intensity (a.u.) |
| ACCCAACGGTGATGATGTCAGCTGACGTGGCGCCCCGGAGCGGAGTCACCTAGTGCAG | 40500 fluorescence intensity (a.u.) |
| CTACCAGACCCGTGGGCCGGCTCTGCCTCGCCTAATCCAGCGGAGTCACCTAGTGCAG | 47000 fluorescence intensity (a.u.) |
| CTCTGCTCTCAAATGCTCTGTGTGCGATCAGGTATTCATGCGGAGTCACCTAGTGCAG | 3270 fluorescence intensity (a.u.) |
| ATACCGCGACAATGACATCTGAGTCAATGACTCGTGATAACGGAGTCACCTAGTGCAG | 4510 fluorescence intensity (a.u.) |
| AATGGGGCTATAGGTAATTATGCTTAGAAGTCCGGTTCATCGGAGTCACCTAGTGCAG | 5130 fluorescence intensity (a.u.) |
| TGATGGCGGCTTTAGGTGACATGCAGCATTAAGTGGCATGCGGAGTCACCTAGTGCAG | 4460 fluorescence intensity (a.u.) |
| CGACCGACCCTCGCCCGCCCACCGCCGTCACTCTCGTCTGCGGAGTCACCTAGTGCAG | 3920 fluorescence intensity (a.u.) |
| CCCAGCTGTCTTTCCTCCAGGTCACCTGACAAATGTCACTCGGAGTCACCTAGTGCAG | 3950 fluorescence intensity (a.u.) |
| GGCCCCGTCGACGCTGTGCACCAAACACAATAAAGACATGCGGAGTCACCTAGTGCAG | 3430 fluorescence intensity (a.u.) |
| TTTTGCACACATGTATCATGCTGACGTCAGCATGACGTGGCGGAGTCACCTAGTGCAG | 61200 fluorescence intensity (a.u.) |
| TCCCGTGCAGCCGTGGCAGCCGCGCGCTGCTCGAGTCCGGCGGAGTCACCTAGTGCAG | 4470 fluorescence intensity (a.u.) |
| TGGGCCCACCCCTCCACTCGCCCTCCTCTTCCCGCCACGTCGGAGTCACCTAGTGCAG | 6190 fluorescence intensity (a.u.) |
| ATATCGACTACACACTGTTCTTGGCTACATCGATTGATTGCGGAGTCACCTAGTGCAG | 4840 fluorescence intensity (a.u.) |
| AAGGTAGAGTCAAATAGAAGCTCTATATCATGTAGACACTCGGAGTCACCTAGTGCAG | 3360 fluorescence intensity (a.u.) |

| Sequence | binding signal |
| --- | --- |
| TAGGCAAATTACATGGCATGTGCCACGTCGTTGTTGCACCCGGAGTCACCTAGTGCAG | 16500 fluorescence intensity (a.u.) |
| CCGACAAAAGATGGTTTCTCCATCAGTGAAGACACAATGTCGGAGTCACCTAGTGCAG | 19500 fluorescence intensity (a.u.) |
| TTTTCGATATATAATTGCCACGTAAGCGTCACGTCAATGCCGGAGTCACCTAGTGCAG | 34300 fluorescence intensity (a.u.) |
| CCCCACCGACGGCGTGCAAAGCGGCCACCCAGCTCGACGCCGGAGTCACCTAGTGCAG | 8120 fluorescence intensity (a.u.) |
| CGCGACACGACACGACACGACACGACGGCACGAGCCCACCCGGAGTCACCTAGTGCAG | 4540 fluorescence intensity (a.u.) |
| ACAATACTACTATTTTATCATGACGATGACTGGAACTCCACGGAGTCACCTAGTGCAG | 4440 fluorescence intensity (a.u.) |
| TAAAATTATTATATTTTATAAGAAAGGTAACAAGTAAACACGGAGTCACCTAGTGCAG | 28600 fluorescence intensity (a.u.) |
| CCACCATGGATCCGACGTGGCACAACCACATTGGTCCCTCCGGAGTCACCTAGTGCAG | 17700 fluorescence intensity (a.u.) |
| GAGCAGAAAGACGCGGCTTCTCGAGAGTTCCAAGTTCCAACGGAGTCACCTAGTGCAG | 45200 fluorescence intensity (a.u.) |
| ATAAAGAAGGGAGGCAGCGGGCGAGCTGTAAAGGAGTACACGGAGTCACCTAGTGCAG | 32300 fluorescence intensity (a.u.) |
| GTGTGGGGATAAACAGAGGTAGAGACATGTGTCAGATGACCGGAGTCACCTAGTGCAG | 3150 fluorescence intensity (a.u.) |
| ACGGCATCGATCGATCGCGGGCGACGTGGCTGAGTGGCGGCGGAGTCACCTAGTGCAG | 6420 fluorescence intensity (a.u.) |
| TCCAGATCAAATCCGACGGCCCAGGATACGCCACGTCACCCGGAGTCACCTAGTGCAG | 46700 fluorescence intensity (a.u.) |
| GGGCTTGCCCATTACGCGTTGCTATAGACGCCCTTTCATTCGGAGTCACCTAGTGCAG | 41600 fluorescence intensity (a.u.) |
| AGGTGGAGGCGCCGGTGTGGGTGGTGGAGCGGGAGGAGGTCGGAGTCACCTAGTGCAG | 4096 fluorescence intensity (a.u.) |
| CGTCCACCGCGCCGCCGCCGCCCTCCGTCACGCGCGCGCTCGGAGTCACCTAGTGCAG | 3270 fluorescence intensity (a.u.) |
| TACTGCATGCGCAAAGAGTTAATCCGTGGGGCTCGTGGGACGGAGTCACCTAGTGCAG | 45300 fluorescence intensity (a.u.) |
| CAAAGGAACACATCTGGGTCATCAGACAACTCAATAGAGTCGGAGTCACCTAGTGCAG | 43000 fluorescence intensity (a.u.) |
| TGACCTAGCTAGCTACCTTTTCCCTCTTCCATCACATATACGGAGTCACCTAGTGCAG | 3800 fluorescence intensity (a.u.) |
| ATCATAGTATGCCGTACGGCCTGGACCTTCTGTCACGTGGCGGAGTCACCTAGTGCAG | 5660 fluorescence intensity (a.u.) |
| GCTGGGTTTTCGAGGAGGCCTGACTGGATCATACTCGACTCGGAGTCACCTAGTGCAG | 3250 fluorescence intensity (a.u.) |
